Results on 40 molecules are retold here after PubChem BioAssay (EPA / NIEHS).

Calls of active or inactive are those of the source. Rule for the calls: active = hit-call score of the fitted dose curve at least 0.9, where 1 is the maximum; inactive = score below 0.9.

Read-out in the assay: solute carrier (SLCO1B1), SLCO1B1 (gene 10599)
The assay is described as follows: LTEA_HepaRG_SLCO1B1: Life Technologies and Expression Analysis (LTEA) Assay for solute carrier (SLCO1B1) using HepaRG (AID 2283530). Conditions: mRNA level, 48 h; actives raise or lower the signal. Here is the method:
LTEA_HepaRG is a cell based, multiplexed-readout assay that uses HepaRG, a human liver cell line, with measurements taken at 48 hours after chemical dosing on a 96-well plate.LTEA_HepaRG_SLCO1B1 is one of 102 assay component(s) measured in the LTEA HepaRG cell culture assay. It is a marker of NR mediated transport.Data from the assay component LTEA_HepaRG_SLCO1B1 was analyzed into 1 endpoint. This assay endpoint, LTEA_HepaRG_SLCO1B1, was analyzed with bidirectional fitting relative to DMSO as the negative control and baseline of activity. Using a type of inducible reporter, measures of mRNA induction for gain or loss-of-signal activity can be used to understand regulation of transcription factor activity. To generalize the intended target to other relatable targets, this assay endpoint is annotated to the transporter intended target family, where the subfamily is organic anion transporter.
A total of 1060 chemcials from the ToxCast library were tested in eight-point concentration-response experiments. Cell culture and cytotoxicity assays were conducted at Thermo Fisher Scientific's Custom Services facility (Madison, WI). A single lot of human HepaRG cells (Thermo Fisher Scientific, Frederick, MD) was used for the cell culture experiments. 96-well format collagen type I coated plates of human HepaRG cells were prepared using established methods. Briefly, cryopreserved HepaRG cells were thawed, plated at a density of approximately 100,000 cells/well in HepaRG Thaw, Plate, and General Purpose media (HPRG770, Thermo Fisher Scientific), and incubated for 48 hours. 0.5% DMSO was selected as vehicle control to balance the requisite need of DMSO in HepaRG cultures to maintain differentiation (for example, baseline metabolism, proportions of hepatocytes vs. cholangiocytes), while enabling further hepatic receptor pathway activation (for example, PXR and CAR) in response to chemical exposure. 48 hours after plating, the culture medium was replaced with HepaRG Serum-Free Incudtion Media. Cells were exposed to each test chemical in duplicate and maintained in CO2 incubators for another 48 hours. Chemical plates were thawed to room temperature and 200x concentrations of treatment groups were prepared. 8-point conentration-reponse curves were made with the highest exposure at 100 uM, followed by half-log dilutions, all in 0.5% DMSO. Each test plate contained variouse controls, induction positive controls (1mM phenobarbital), cytotoxicity positive controls ([…] aflatoxin B1), vehicle controls (0.5% DMSO), and total lysis controls (0.5% DMSO). Cell morphology images were taken using an Essen IncuCyte FLR automated microscope, with six 96-well plates imaged in about 24 minutes. Images were captured and exported and JPEG files. Spent culture media was transfered to black-well plates for the LDH assay, and remaining media was sorted at -80 C for later use. Cells were treated with RLT buffer and frozen until shipped for gene expression analysis. Total RNA was isolated from the cell suspension in 75 uL of Buffer RLT (Qiagen, Germantown, MD 20874) by Quintiles/Expression Analysis (Durham, NC) using a custom isolation procedure. Total RNA from each plate well was transferred to a preamplification plate. Fluidigm's 96.96 Dynamic ArrayTM (Fluidigm, Amsterdam, the Netherlands) technology was used for gene expression analyses by quantitative reverse transcription polymerase chain reaction (qRT-PCR, performed by Quintiles/Expression Analysis, Durham, NC)89. Standard TaqManTM Assays (Applied Biosystems/ThermoFisher Scientific, Foster City, CA) were used to assess the expression of 93 genes selected based on their selectivity and sensitivity to important hepatic receptors known to be modulated by environmental chemicals; importance in human hepatocyte functionality; and hepatotoxicity. […]
Consider `CCOC(=O)COc1ccc2c(c1)CC(NCC(O)c1cccc(Cl)c1)CC2` (stereo not given), for which the molecule was classed as inactive.
Turning to `CC(=O)OC[C@H]1O[C@@](COC(C)=O)(O[C@H]2O[C@H](COC(C)=O)[C@@H](OC(C)=O)[C@H](OC(C)=O)[C@H]2OC(C)=O)[C@@H](OC(C)=O)[C@@H]1OC(C)=O`, the molecule was called inactive.
With `Cc1c(-c2cccnc2)c2ccccc2n1CCCCC(=O)O`, the outcome was inactive.
In the case of `CCC(C)(C)C(=O)O[C@H]1C[C@@H](C)C=C2C=C[C@H](C)[C@H](CC[C@@H]3C[C@@H](O)CC(=O)O3)[C@H]21`, the molecule was classed as inactive.
In the case of `CC(C)CCCCCCCOC(=O)CCCCC(=O)OCCCCCCCC(C)C`, the molecule was classed as inactive.
Regarding `CCCN(C1CCN(C(=O)C2CCNCC2)CC1)[C@@H]1CCc2ccc(OC)cc2C1`, the AC50 (in general, the concentration giving half of the maximal activity seen) was 79.4 µM (active).
Take `Fc1ccccc1[C@@H](F)COC1CCC(Nc2ncnc3[nH]ncc23)CC1` (stereo not given in full): the AC50 was 71.7 µM (active).
In the case of `C1=CCCC=CCCC=CCC1`, the outcome was inactive.
In the case of `CC(C)=CCC/C(C)=C/CO`, the outcome was inactive.
Same read-out and setting: next, `CC(C)=CCCC(C)=CC=O`: “inactive”.
Turning to `O=P(OC(CCl)CCl)(OC(CCl)CCl)OC(CCl)CCl`, the half-maximal activity concentration (AC50) is 50 µM (active).
On to `Cc1ccc(N)cc1O`, for which the result was inactive.
On to `Oc1ccc2c(c1)-c1ccccc1C2`, for which the outcome was inactive.
With `CCCCCCCCCCCCc1ccccc1`, the molecule was called inactive.
Consider `O=C(CCCCCCCCc1cccnc1)N1CCC(C=C(c2ccccc2)c2ccccc2)CC1`, for which the AC50 was 50 µM (active).
For `On1ccccc1=S`, the outcome was inactive.
Consider `CCN(C(=O)c1cc(C)cc(OC[C@H](C)Nc2ccncc2)c1)C(C)C`, for which the molecule was classed as inactive.
Still for that read-out and setting: with `COC(=O)CC(=O)OC` the entry was “inactive”; with `CC[C@H](C)C(=O)O[C@H]1C[C@@H](C)C=C2C=C[C@H](C)[C@H](CC[C@@H]3C[C@@H](O)CC(=O)O3)[C@H]21`, “inactive”; with `CC(C)CCO`, “inactive”.
As to `Cn1cnc([N+](=O)[O-])c1Sc1ncnc2nc[nH]c12`, the AC50 is 1.62 µM (active).
On to `O=C(O)c1cccc(N(Cc2cccnc2)c2ccc(OC(F)F)c(OC(F)F)c2)c1`, for which the molecule was classed as inactive.
On to `COc1ccc(/C=C/S(=O)(=O)NC(=O)c2ccc(C)cc2Cl)cc1`, for which the molecule was classed as inactive.
Same read-out and setting: next, `O=C1CCCCCN1`: “inactive”; `O=C1OC(=O)C2C3C=CC(C3)C12` (stereo not given): “inactive”.
For the molecule `Nc1nc2ncc(CNc3ccc(C(=O)N[C@@H](CCC(=O)O)C(=O)O)cc3)nc2c(=O)[nH]1`, the result was inactive.
Take `O=C(O)c1cccc(Oc2ccccc2)c1`: the molecule was classed as inactive.
For `C=CC(=C)CCC=C(C)C`, the molecule was classed as inactive.
Consider `Cn1c(=O)cc(Oc2ccc(F)cc2F)c2cnc(NCC(C)(C)O)nc21`, for which the outcome was inactive.
Take `Cn1c(=O)c2c(ncn2C)n(C)c1=O`: the result was inactive.
As for `COCCOc1cc2cc(C(=O)NC3CCN(C(C)C)CC3)n(CC(=O)Nc3ccc(Cl)cn3)c2cn1`, the AC50 was 56.5 µM (active).
`CCOCCO`: the call was inactive.
`CNCc1ccc(NC(=O)c2c[nH]c3c2C(=O)CCC3)cc1`: the molecule was called inactive.
In the case of `CC(C)=CCC/C(C)=C\CO`, the result was inactive.
Regarding `COC(=O)c1ccccc1O`, the molecule was called inactive.
Still for that read-out and setting: next, `Clc1nc(Cl)c(Cl)c(Cl)c1Cl`: “inactive”; `CC/C(=C\C(=N/O)C(N)=O)C(C)[N+](=O)[O-]` (stereo not given): “inactive”.
With `Nc1ccc(Nc2ccccc2)cc1`, the AC50 is 35.4 µM (active).
As for `CCCCCCc1ccc(O)cc1O`, the molecule was called inactive.
Turning to `Cc1ccc(O)cc1`, the call was inactive.
